Inconclusive results are not listed. Activity calls are given as the source filed them. Unless noted, the call rests on the fitted dose curve; in most records, active means well fitted curve in the direction sought with a large enough effect in the repeat runs; inconclusive means weak or mixed curves; inactive means no such curve, though single readings can be large; an effect the other way counts as inactive or inconclusive.
Tests used:
[1] = qHTS assay to identify small molecule antagonists of the TGF-beta/Smad signaling pathway - cell viability counter screen (AID 1346824); further: nearly all actives have a fitted effect of over 50% in size
Method in brief: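 Cytotoxicity counter-screen run in the same wells as the beta-lactamase Smad reporter read: CellTiter-Glo luminescence after 30 min at room temperature. HEK 293T SBE-bla cells had 5 hr compound exposure at 37 C with TGF-beta1 (0.25 ng/mL stock).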

[2] = qHTS assay to identify small molecule agonists of the TGF-beta/Smad signaling pathway - cell viability counter screen (AID 1346829); further: top concentration of the series differs between compounds; nearly all actives have a fitted effect of over 45% in size
Method in brief: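 In parallel with the Smad reporter read, viability of HEK 293T cells stably carrying SBE-bla is quantified by ATP luminescence following 5 hr compound treatment.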

[3] = qHTS assay to identify small molecule agonists of the TGF-beta/Smad signaling pathway (AID 1346859; active means well fitted activation curve with a large enough effect in the signal ratio in the repeat runs, not every such curve was filed as active; the % refers to the signal ratio; further: series mostly up to about 77 µM)
Method in brief: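 Fluorescence (ex 405 nm; em 460 and 530 nm) was read 2 h after LiveBLAzer FRET substrate at RT. The preceding compound treatment of overnight-plated SBE-bla HEK293T cells lasted 5 h at 37 C.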

[4] = Human pregnane X receptor (PXR) small molecule agonists, qHTS cell viability counter screen (AID 1346977); further: nearly all actives have a fitted effect of over 50% in size; further: potency means the concentration at half of the fitted maximal effect
Method in brief: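 Same-well viability read: CellTiter-Fluor added after 23 hr compound exposure, fluorescence measured 1 hr later. Cells were PXR-Luc HepG2 seeded at 2,000/well in 5% charcoal-stripped FBS medium, rested 5 hr before dosing at 37 C.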

[5] = Caspase-3/7 induction in HepG2 cells by small molecules, qHTS assay (AID 1346978); further: nearly all actives have a fitted effect of over 15% in size
Method in brief: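 Caspase-3/7 induction was measured by Caspase-Glo 3/7 luminescence (30 min, room temperature) after a 17 hr compound exposure of wild-type HepG2 cells seeded at 2,000 per well and pre-incubated 5 hr.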

[6] = Caspase-3/7 induction in CHO-K1 cells by small molecules, qHTS cell viability counter screen (AID 1346979); further: nearly all actives have a fitted effect of over 35% in size; further: potency means the concentration at half of the fitted maximal effect
Method in brief: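 Cytotoxicity counter screen: CellTiter-Fluor added to compound-treated wild-type CHO-K1 cells at 16 h (37C, 5% CO2), fluorescence measured 1 h later; same wells as caspase-3/7 measurement.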

[7] = Caspase-3/7 induction in CHO-K1 cells by small molecules, qHTS assay (AID 1346980); further: nearly all actives have a fitted effect of over 15% in size
Method in brief: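 Luminescent Caspase-Glo 3/7 read (30min, room temperature) quantified apoptosis induction. Cells were wild-type CHO-K1, treated with compound for 17hr at 37 C and 5% CO2.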

[8] = Caspase-3/7 induction in HepG2 cells by small molecules, qHTS cell viability counter screen (AID 1346981); further: nearly all actives have a fitted effect of over 30% in size; further: potency means the concentration at half of the fitted maximal effect
Method in brief: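 HepG2, WT, 2,000 cells/well; 5 hr pre-incubation 37 C/5% CO2; compound pin-transferred from DMSO; 16 hr exposure; CellTiter-Fluor, 1 hr; fluorescence read.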

[9] = target: Nuclear receptor subfamily 1 group I member 2 (Homo sapiens) (UniProt O75469); test: Human pregnane X receptor (PXR) small molecule agonists, qHTS assay (AID 1346982); further: nearly all actives have a fitted effect of over 35% in size
Method in brief: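 Luciferase signal from ONE-Glo (30 min, room temperature) measured activation of hPXR-driven CYP3A4 reporter expression in PXR-Luc HepG2 cells treated with compounds for 24 hr at 37 C.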

[10] = target: Cytochrome P450 2D6 (Homo sapiens) (UniProt P10635); test: Cytochrome P450 Family 2 Subfamily D Member 6 (CYP2D6) small molecule antagonists: luciferase reporter qHTS assay (AID 1671196); further: nearly all actives have a fitted effect of over 50% in size; further: potency means the concentration at half of the fitted maximal effect
Method in brief: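 Read-out is luminescence from luciferin formed by CYP2D6 turnover of a proluciferin substrate, recorded as relative luminescence units. Reactions ran 1 h at room temperature after NADPH regeneration solution was added.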

[11] = target: Cytochrome P450 2C19 (Homo sapiens) (UniProt P33261); test: Cytochrome P450 Family 2 Subfamily C Member 19 (CYP2C19) small molecule antagonists: luciferase reporter qHTS assay (AID 1671197); further: nearly all actives have a fitted effect of over 65% in size; further: potency means the concentration at half of the fitted maximal effect
Method in brief: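 Compounds were tested on CYP2C19 activity via proluciferin conversion to luciferin. The 37C, 1 h reaction followed NADPH addition; detection reagent stopped it.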

[12] = target: Cytochrome P450 2C9 (Homo sapiens) (UniProt P11712); test: Cytochrome P450 Family 2 Subfamily C Member 9 (CYP2C9) small molecule antagonists: luciferase reporter qHTS assay (AID 1671198); further: nearly all actives have a fitted effect of over 50% in size; further: potency means the concentration at half of the fitted maximal effect
Method in brief: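 Enzyme-substrate mix preincubated with compound 10 min at room temperature; reaction started with NADPH regeneration solution, 1 h 37C. Luminescent luciferin product read after 20 min detection reagent.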

[13] = target: Cytochrome P450 1A2 (Homo sapiens) (UniProt P05177); test: Cytochrome P450 Family 1 Subfamily A Member 2 (CYP1A2) small molecule antagonists: luciferase reporter qHTS assay (AID 1671199); further: nearly all actives have a fitted effect of over 50% in size; further: potency means the concentration at half of the fitted maximal effect
Method in brief: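 P450-Glo CYP1A2, 1536-well qHTS: enzyme/proluciferin substrate + cpd (DMSO), 10 min RT; NADPH regen, 1 h RT; detection reagent, 20 min; luminescence, RLU.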

[14] = target: Voltage-gated inwardly rectifying potassium channel KCNH2 (Homo sapiens) (UniProt Q12809); test: Human Ether-a-go-go-Related Gene (hERG) channel small molecule antagonists: fluorescence cell-based qHTS assay (AID 1671200)
Method in brief: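 Thallium flux as potassium surrogate: FluxOR II dye loaded 1 h at room temperature into hERG-expressing U2OS cells, then stimulus buffer added after 10 min. Kinetic 480 nm excitation/540 nm emission read, 2 min.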

[15] = target: Cytochrome P450 3A4 (Homo sapiens) (UniProt P08684); test: Cytochrome P450 Family 3 Subfamily A Member 4 (CYP3A4) small molecule antagonists: luciferase reporter qHTS assay (AID 1671201); further: nearly all actives have a fitted effect of over 50% in size; further: potency means the concentration at half of the fitted maximal effect
Method in brief: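 Recombinant human CYP3A4 converts a proluciferin substrate to luciferin over 1 h at room temperature after NADPH regeneration solution is added (compound preincubated 10 min); detection reagent stops reaction, luminescence read 20 min later as relative units.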

[16] = target: Thyrotropin-releasing hormone receptor (Homo sapiens) (UniProt P34981); test: qHTS assay to identify small molecule agonists of the thyrotropin-releasing hormone receptor (TRHR) signaling pathway (AID 1346891; calls by dose curve; further: series mostly up to about 58 µM)
Method in brief: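 Agonist-mode intracellular calcium readout: kinetic fluorescence over 3 min at 1 s intervals after compound addition to TRHR-HEK293 cells (18 h seeded, 2 h dye-loaded at 37 C). Fifteen concentrations, triplicates.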

[17] = target: Nuclear receptor subfamily 1 group I member 2 (Rattus norvegicus) (UniProt Q9R1A7); test: Rat pregnane X receptor (rPXR) activation by small molecules, qHTS assay (AID 1346983); conditions: rPXR luciferase reporter cells, One-Glo luminescence, 24 h; max activation: hits give high values; further: nearly all actives have a fitted effect of over 20% in size
Method in brief: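 Luminescent readout (One-Glo luciferase, 30 min room temperature) followed 24 hr compound treatment at 37 C of rPXR cells plated 2,000 per well and preincubated 5hr; qHTS format with compounds delivered in DMSO.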

[18] = target: Nuclear receptor subfamily 1 group I member 2 (Homo sapiens) (UniProt O75469); test: CYP3A4 induction through human pregnane X receptor (PXR) by small molecules, qHTS assay (AID 1346984); further: nearly all actives have a fitted effect of over 40% in size
Method in brief: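 Luminescence readout: luciferase signal after One-Glo (30 min, room temperature), following 3 h at 37C with 3uM final Luciferin-IPA P450 substrate. Cells were DPX-2 (HepG2, PXR/CYP3A4-luc co-transfected) dosed for 24 h.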

[19] = target: Nuclear receptor subfamily 1 group I member 2 (Homo sapiens) (UniProt O75469); test: Human pregnane X receptor (PXR) activation by small molecules, qHTS assay (AID 1346985); further: nearly all actives have a fitted effect of over 40% in size
Method in brief: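 DPX-2 cells (HepG2 co-transfected with a PXR response element and a CYP3A4-promoter luciferase construct) were seeded at 2,000 per well, rested 5 hr at 37C, then exposed to DMSO-dissolved compounds for 24 hr. Activation was read as luciferase luminescence.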
On the % scale 0 is the no-effect control and ±100 the full control effect.

Cytochrome P450 1A2 (Homo sapiens), sequence (P05177 whole entry, looked up): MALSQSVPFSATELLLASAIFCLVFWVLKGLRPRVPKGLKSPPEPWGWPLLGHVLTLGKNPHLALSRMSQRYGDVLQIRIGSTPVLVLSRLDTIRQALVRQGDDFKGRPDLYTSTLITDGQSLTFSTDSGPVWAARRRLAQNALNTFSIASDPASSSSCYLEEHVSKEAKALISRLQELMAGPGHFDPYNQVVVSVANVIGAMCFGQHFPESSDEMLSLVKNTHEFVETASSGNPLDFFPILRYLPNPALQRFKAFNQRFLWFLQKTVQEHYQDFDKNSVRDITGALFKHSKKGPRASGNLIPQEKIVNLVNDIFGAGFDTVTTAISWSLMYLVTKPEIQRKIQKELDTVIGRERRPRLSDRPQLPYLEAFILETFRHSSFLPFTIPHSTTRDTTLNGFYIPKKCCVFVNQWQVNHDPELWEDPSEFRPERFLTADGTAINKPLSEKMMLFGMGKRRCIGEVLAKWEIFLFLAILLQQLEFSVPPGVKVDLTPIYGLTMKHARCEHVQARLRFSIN
Cytochrome P450 2C9 (Homo sapiens), sequence (P11712 whole entry, looked up): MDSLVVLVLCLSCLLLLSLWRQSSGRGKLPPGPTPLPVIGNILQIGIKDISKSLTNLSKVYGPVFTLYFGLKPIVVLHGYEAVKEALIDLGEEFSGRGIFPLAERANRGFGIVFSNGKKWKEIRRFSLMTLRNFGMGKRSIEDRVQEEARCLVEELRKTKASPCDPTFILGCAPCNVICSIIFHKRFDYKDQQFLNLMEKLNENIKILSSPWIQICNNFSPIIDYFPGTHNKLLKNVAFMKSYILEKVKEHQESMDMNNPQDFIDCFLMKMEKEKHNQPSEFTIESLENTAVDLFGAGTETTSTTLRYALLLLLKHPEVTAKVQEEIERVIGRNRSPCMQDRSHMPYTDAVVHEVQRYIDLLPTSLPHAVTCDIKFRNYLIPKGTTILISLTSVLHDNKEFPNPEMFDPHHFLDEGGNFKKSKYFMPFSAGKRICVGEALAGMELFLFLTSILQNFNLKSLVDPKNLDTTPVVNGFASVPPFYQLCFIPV
Cytochrome P450 2C19 (Homo sapiens), sequence (P33261 whole entry, looked up): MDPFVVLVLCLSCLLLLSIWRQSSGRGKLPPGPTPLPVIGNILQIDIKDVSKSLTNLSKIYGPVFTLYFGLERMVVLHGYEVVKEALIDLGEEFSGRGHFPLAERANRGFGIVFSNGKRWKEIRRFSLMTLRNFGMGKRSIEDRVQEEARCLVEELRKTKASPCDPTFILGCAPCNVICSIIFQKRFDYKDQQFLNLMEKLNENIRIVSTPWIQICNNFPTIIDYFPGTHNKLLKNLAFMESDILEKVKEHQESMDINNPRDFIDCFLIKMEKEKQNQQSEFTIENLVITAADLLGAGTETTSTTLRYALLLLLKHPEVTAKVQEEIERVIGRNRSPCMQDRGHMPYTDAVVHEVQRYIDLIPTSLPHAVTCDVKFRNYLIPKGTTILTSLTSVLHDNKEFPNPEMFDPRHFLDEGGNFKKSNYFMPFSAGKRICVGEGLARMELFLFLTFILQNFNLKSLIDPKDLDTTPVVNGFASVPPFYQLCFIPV
Cytochrome P450 2D6 (Homo sapiens), sequence (P10635 whole entry, looked up): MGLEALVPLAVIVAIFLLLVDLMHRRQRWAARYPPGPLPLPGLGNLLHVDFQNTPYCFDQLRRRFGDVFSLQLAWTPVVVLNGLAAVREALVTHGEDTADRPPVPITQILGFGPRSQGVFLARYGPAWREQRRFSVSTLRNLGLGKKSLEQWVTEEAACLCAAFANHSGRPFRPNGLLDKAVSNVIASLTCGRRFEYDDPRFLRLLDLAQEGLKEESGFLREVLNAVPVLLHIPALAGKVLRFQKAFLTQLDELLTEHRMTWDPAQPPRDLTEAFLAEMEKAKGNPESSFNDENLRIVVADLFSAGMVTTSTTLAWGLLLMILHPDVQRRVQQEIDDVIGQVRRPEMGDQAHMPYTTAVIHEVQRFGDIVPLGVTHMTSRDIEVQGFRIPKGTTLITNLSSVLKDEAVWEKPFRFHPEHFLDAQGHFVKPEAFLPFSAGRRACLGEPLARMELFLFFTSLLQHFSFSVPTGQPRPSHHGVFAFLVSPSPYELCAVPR
Cytochrome P450 3A4 (Homo sapiens), sequence (P08684 whole entry, looked up): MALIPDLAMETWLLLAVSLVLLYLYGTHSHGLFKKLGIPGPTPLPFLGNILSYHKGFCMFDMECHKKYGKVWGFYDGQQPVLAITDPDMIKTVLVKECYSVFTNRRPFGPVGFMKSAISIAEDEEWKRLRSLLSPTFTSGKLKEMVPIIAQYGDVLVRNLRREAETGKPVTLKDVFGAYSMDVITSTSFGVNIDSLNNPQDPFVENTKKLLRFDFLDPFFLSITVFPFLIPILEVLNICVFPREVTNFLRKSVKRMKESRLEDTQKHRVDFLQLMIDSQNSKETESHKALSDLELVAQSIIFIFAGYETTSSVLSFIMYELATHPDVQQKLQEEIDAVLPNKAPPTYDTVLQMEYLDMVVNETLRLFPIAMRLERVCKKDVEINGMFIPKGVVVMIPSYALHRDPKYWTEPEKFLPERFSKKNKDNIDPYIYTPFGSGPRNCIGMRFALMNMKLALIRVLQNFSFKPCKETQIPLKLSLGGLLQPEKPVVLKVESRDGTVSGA
Nuclear receptor subfamily 1 group I member 2 (Homo sapiens), sequence (O75469 whole entry, looked up): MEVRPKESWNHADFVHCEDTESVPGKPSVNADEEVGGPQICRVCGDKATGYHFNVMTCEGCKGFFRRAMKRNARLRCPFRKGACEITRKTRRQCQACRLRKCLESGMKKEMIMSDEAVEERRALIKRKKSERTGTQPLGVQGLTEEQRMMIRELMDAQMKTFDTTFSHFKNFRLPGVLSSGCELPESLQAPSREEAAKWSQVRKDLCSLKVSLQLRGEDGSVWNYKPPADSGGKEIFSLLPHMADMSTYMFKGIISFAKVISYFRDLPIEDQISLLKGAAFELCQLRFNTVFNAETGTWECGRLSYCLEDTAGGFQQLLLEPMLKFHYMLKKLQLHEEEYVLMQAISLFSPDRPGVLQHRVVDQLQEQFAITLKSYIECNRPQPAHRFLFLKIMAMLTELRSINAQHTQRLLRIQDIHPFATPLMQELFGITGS
Voltage-gated inwardly rectifying potassium channel KCNH2 (Homo sapiens), sequence (Q12809 whole entry, looked up): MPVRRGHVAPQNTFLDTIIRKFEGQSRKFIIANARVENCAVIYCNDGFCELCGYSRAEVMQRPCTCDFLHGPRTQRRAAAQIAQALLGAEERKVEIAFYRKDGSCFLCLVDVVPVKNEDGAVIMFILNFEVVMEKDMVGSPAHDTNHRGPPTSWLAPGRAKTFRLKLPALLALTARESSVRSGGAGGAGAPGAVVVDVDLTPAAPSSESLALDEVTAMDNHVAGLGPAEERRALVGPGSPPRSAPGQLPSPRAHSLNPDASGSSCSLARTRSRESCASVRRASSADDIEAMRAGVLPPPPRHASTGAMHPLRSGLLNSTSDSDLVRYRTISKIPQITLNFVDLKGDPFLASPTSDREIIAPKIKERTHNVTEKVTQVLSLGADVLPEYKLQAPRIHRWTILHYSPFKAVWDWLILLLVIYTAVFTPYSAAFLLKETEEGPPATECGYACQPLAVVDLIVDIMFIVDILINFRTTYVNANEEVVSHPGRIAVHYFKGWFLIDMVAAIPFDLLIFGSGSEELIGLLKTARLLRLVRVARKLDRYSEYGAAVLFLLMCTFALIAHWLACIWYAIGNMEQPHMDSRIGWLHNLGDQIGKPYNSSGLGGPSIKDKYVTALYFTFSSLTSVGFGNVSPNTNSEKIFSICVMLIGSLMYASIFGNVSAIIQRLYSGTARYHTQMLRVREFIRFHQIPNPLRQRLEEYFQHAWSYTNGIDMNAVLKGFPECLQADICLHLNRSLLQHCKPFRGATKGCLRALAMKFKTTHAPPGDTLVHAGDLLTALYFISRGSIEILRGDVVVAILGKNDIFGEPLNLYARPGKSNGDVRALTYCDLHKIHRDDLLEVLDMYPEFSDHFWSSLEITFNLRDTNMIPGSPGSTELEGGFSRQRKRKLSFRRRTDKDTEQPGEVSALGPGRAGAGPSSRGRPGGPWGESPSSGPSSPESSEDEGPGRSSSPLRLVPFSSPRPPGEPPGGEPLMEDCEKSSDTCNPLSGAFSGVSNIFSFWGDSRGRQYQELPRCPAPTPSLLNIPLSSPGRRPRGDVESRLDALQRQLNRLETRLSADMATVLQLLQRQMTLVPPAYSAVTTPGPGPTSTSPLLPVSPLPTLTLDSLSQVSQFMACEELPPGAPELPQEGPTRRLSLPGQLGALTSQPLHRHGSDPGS
Thyrotropin-releasing hormone receptor (Homo sapiens), sequence (P34981 whole entry, looked up): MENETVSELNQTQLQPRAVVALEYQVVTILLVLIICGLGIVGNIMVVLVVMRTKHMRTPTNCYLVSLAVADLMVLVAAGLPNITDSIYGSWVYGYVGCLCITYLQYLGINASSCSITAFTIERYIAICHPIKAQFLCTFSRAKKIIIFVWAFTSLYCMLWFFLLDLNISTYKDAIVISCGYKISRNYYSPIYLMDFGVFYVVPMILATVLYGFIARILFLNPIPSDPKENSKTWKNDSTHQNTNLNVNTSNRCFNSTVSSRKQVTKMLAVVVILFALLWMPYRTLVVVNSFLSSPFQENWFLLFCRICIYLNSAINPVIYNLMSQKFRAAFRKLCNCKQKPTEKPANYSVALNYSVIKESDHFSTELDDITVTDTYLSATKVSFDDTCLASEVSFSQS
Nuclear receptor subfamily 1 group I member 2 (Rattus norvegicus), sequence (Q9R1A7 whole entry, looked up): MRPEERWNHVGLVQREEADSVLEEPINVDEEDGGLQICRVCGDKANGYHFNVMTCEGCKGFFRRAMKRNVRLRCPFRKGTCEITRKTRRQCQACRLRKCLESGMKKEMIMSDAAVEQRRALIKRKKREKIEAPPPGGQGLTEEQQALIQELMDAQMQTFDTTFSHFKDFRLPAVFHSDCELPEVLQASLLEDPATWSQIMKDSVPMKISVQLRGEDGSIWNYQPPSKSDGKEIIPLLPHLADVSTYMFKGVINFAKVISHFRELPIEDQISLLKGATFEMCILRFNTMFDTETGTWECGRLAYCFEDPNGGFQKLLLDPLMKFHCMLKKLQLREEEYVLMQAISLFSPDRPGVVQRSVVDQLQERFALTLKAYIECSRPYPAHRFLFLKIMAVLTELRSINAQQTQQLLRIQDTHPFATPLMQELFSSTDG

COC(=O)CCC(=O)O
inactive: outcome [1] | outcome [2] | outcome [3] | Potency [4] | outcome [5] | Potency [6] | outcome [7] | Potency [8] | Potency [9] | Potency [10] | Potency [11] | Potency [12] | Potency [13] | Potency [14] | Potency [15]

C[C@H](CCC(=O)O)[C@H]1CC[C@H]2[C@@H]3[C@H](O)C[C@@H]4C[C@H](O)CC[C@]4(C)[C@H]3C[C@H](O)[C@]12C
inactive: outcome [1] | outcome [2] | outcome [3] | Potency [4] | outcome [5] | Potency [6] | outcome [7] | Potency [8] | Potency [9] | Potency [10] | Potency [13] | Potency [14] | Potency [15]

COc1cccc2sc(N)nc12
active: Potency [10] 11.3 µM | Potency [11] 56.7 µM | Potency [13] 22.6 µM | Potency [15] 10.1 µM
inactive: outcome [1] | outcome [2] | outcome [3] | outcome [16] | Potency [4] | outcome [5] | Potency [6] | outcome [7] | Potency [8] | Potency [12] | Potency [14]

CCCCCCCCCCCCCCCCCCN(C)C
inactive: outcome [1] | outcome [2] | outcome [3] | Potency [4] | outcome [5] | Potency [6] | outcome [7] | Potency [8] | Potency [9] | Potency [10] | Potency [12] | Potency [14] | Potency [15]

COc1cc([N+](=O)[O-])ccc1N
inactive: outcome [1] | outcome [2] | outcome [3] | outcome [16] | outcome [7] | Potency [9] | Potency [11] | Potency [14]
active: Potency [4] 61.1 µM | Potency [6] 54.5 µM | Potency [8] 54.5 µM | Potency [13] 22.4 µM

C=C(C)[C@@H]1CC[C@@H](C)C[C@@H]1O
active: Potency [13] 39.9 µM
inactive: outcome [1] | outcome [2] | outcome [3] | Potency [4] | Potency [6] | outcome [7] | Potency [8] | Potency [9] | Potency [10] | Potency [11] | Potency [12] | Potency [14] | Potency [15]

CC(=O)OCCCc1ccccc1
inactive: outcome [1] | outcome [2] | outcome [3] | Potency [4] | outcome [5] | Potency [6] | outcome [7] | Potency [8] | Potency [9] | Potency [11] | Potency [12] | Potency [13] | Potency [14] | Potency [15]

CC(C)CCO
inactive: outcome [1] | outcome [2] | outcome [3] | Potency [4] | outcome [7] | Potency [10] | Potency [13] | Potency [14] | Potency [15]

Cc1ccccc1C(=O)N1CC/C(=N\OS(=O)(=O)O)c2ccc(Cl)cc21
inactive: outcome [1] | outcome [2] | outcome [3] | Potency [4] | outcome [5] | Potency [6] | outcome [7] | Potency [8] | Potency [14]
active: Potency [12] 4.36 µM

C[N+](C)(C)CC(O)CCl (stereo unspecified)
inactive: outcome [1] | outcome [2] | outcome [3] | Potency [4] | outcome [5] | Potency [6] | outcome [7] | Potency [8] | Potency [9] | Potency [12] | Potency [13] | Potency [14] | Potency [15]

CC(=O)N(CC(O)CO)c1c(I)c(C(=O)NCC(O)CO)c(I)c(C(=O)NCC(O)CO)c1I (stereo unspecified)
inactive: outcome [1] | outcome [2] | outcome [3] | Potency [4] | outcome [7] | Potency [8] | Potency [9] | max activation [17] -0.214% | outcome [18] | Potency [19] | Potency [10] | Potency [11] | Potency [13] | Potency [14] | Potency [15]

CCCCC/C=C/CC(=O)OC
inactive: outcome [1] | outcome [2] | outcome [3] | Potency [4] | Potency [6] | outcome [7] | Potency [8] | Potency [9] | Potency [10] | Potency [11] | Potency [12] | Potency [14] | Potency [15]

— PubChem BioAssay (Tox21)
